Laboratory results reported in PubChem BioAssay (NCATS).
Records with an inconclusive call do not appear. Calls of active or inactive are those of the source. Unless noted, calls follow the shape of the dose curve; as a rule, active = well fitted curve in the direction sought with a large enough effect; inconclusive = small, poorly fitted or top-dose-only effect, or another doubt; inactive = no such curve, though single readings can be large; an effect the other way counts as inactive or inconclusive.

Legend:
[1] = biological target: D(1A) dopamine receptor (Homo sapiens) (UniProt P21728); test: HTS Assay for Allosteric Agonists of the Human D1 Dopamine Receptor: Primary Screen for Antagonists (AID 488983);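 also: calcium flux response to an EC80 dopamine challenge measured with no-wash dye; nearly all actives have a fitted effect of over 65% in size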; also: potency is read from the fitted curve at half-maximal effect
Chain of D(1A) dopamine receptor (Homo sapiens) (P21728 whole entry, looked up): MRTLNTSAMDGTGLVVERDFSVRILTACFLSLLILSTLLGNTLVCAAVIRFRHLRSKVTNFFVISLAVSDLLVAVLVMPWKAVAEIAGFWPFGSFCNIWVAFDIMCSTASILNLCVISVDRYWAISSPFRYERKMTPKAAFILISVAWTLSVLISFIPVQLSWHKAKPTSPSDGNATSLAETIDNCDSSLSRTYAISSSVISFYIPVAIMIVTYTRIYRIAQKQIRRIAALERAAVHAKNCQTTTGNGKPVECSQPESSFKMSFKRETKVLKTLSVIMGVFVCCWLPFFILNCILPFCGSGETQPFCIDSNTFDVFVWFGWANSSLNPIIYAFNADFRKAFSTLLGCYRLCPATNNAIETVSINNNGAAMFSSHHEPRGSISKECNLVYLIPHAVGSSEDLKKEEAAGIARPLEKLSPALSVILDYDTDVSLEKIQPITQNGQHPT
Method in brief: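 Cells are induced with tetracycline and incubated overnight at 30 C, then loaded with calcium dye for 30 to 90 minutes at room temperature. Compound addition is followed by a 180 s read, then an EC80 dopamine addition and another 180 s read.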

[2] = biological target: ATP-dependent 6-phosphofructokinase (Trypanosoma brucei brucei) (UniProt O15648); test: qHTS Assay to Find Inhibitors of T. brucei phosphofructokinase: hit validation (AID 492961);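 also: luminescence reports ADP formed as PFK phosphorylates fructose-6-phosphate with ATP; series mostly up to about 51 µM; % is scaled to controls: 0 for no effect and ±100 for the full control effect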
Chain of ATP-dependent 6-phosphofructokinase (Trypanosoma brucei brucei) (O15648 whole entry, looked up): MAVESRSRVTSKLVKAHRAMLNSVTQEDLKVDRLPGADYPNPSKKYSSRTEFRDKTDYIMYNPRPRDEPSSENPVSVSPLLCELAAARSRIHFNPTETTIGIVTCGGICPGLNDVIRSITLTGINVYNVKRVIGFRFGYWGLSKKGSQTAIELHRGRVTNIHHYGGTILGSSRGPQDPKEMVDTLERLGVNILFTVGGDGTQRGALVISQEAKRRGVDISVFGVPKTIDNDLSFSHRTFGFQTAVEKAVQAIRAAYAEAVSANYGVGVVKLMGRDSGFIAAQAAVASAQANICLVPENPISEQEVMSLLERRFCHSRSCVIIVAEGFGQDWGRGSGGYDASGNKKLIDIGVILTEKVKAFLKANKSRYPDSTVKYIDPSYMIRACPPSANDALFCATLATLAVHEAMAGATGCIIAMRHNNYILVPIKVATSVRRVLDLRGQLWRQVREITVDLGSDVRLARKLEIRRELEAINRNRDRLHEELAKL
Method in brief: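 PFK 1.25 nM, F6P 0.5 mM, ATP 0.1 mM, MgCl2 5 mM, 0.1 M TEA pH 8.0, Tween20 0.01%, BSA 0.1%; 45 min RT. ADP-Glo two-step detection, luminescence. qHTS titration; curve fitting with curve-class categorization.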

[3] = Validation screen for small molecules that induce genotoxicity in human embryonic kidney (HEK293T) cells expressing luciferase-tagged ELG1 (AID 493106); also: 0% is about no effect
Method in brief: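 Luminescence from an ELG1-luciferase fusion serves as the read-out, rising when genetic stress elevates ELG1 protein. HEK293T reporter cells (2,000 per well) received 23 nL compound, incubated 16 hr at 37 °C, then ONE-Glo for 30 min at room temperature.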

[4] = biological target: ATPase family AAA domain-containing protein 5 (Homo sapiens) (UniProt Q96QE3); test: Validation screen for small molecules that inhibit ELG1-dependent DNA repair in human embryonic kidney (HEK293T) cells expressing luciferase-tagged ELG1 (AID 493107);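 also: cells co-treated with the DNA-damaging agent 5-fluorouridine alongside compound; series mostly up to about 46 µM; % is scaled to controls: 0 for no effect and ±100 for the full control effect; inhibitors lower the ELG1-luciferase luminescence signal; nearly all actives have a fitted effect of over 70% in size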
Chain of ATPase family AAA domain-containing protein 5 (Homo sapiens) (Q96QE3 whole entry, looked up, the tested form may be a part): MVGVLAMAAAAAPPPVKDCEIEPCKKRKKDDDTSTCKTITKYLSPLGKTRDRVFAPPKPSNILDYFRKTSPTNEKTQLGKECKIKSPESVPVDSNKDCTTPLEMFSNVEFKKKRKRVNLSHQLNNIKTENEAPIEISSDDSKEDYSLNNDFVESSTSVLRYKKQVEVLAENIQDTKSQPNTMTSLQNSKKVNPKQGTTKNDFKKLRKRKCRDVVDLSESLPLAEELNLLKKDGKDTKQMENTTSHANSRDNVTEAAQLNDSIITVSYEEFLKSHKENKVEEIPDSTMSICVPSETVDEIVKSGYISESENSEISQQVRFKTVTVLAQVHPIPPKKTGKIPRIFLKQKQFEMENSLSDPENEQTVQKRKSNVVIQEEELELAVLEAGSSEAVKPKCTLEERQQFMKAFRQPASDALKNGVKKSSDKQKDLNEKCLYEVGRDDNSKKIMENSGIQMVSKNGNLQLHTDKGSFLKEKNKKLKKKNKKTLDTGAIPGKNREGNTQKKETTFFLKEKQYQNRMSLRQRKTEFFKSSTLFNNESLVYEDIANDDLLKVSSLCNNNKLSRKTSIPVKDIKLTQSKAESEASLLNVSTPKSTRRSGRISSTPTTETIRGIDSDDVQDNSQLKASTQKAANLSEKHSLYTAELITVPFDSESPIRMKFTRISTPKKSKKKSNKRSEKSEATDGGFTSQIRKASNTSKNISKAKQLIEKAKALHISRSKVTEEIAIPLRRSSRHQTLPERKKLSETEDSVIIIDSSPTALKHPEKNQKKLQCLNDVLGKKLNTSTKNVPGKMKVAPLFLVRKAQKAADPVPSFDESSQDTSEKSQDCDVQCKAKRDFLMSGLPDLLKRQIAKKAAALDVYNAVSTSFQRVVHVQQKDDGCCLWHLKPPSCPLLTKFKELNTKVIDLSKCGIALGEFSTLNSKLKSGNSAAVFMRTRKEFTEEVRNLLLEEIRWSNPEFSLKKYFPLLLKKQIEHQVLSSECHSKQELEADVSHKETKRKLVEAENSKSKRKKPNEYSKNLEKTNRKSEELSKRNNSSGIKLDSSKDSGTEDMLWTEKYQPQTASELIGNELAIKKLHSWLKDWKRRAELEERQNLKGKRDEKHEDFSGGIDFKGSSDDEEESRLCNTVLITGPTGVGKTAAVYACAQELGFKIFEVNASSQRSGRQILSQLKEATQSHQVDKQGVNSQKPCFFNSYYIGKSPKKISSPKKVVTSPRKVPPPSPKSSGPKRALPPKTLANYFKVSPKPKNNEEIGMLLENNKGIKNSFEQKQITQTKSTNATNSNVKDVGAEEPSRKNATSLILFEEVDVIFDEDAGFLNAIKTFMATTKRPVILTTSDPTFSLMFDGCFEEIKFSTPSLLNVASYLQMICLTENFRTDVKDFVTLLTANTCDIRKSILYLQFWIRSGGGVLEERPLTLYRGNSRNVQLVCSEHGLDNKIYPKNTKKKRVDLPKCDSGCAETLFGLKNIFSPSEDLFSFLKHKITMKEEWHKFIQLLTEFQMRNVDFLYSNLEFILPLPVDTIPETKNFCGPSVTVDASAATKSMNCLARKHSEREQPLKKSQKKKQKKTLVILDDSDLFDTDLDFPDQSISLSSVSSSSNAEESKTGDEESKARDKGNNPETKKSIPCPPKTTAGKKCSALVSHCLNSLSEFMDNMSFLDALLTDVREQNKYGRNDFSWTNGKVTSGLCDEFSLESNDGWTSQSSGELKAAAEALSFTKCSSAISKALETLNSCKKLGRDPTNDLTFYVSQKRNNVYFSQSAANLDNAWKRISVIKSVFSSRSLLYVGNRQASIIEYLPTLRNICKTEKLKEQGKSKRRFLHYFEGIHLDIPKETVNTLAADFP
Method in brief: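 Luminescence from ONE-Glo, developed 30 min at room temperature, served as read-out of ELG1-luciferase levels. Beforehand, reporter HEK293T cells received 5-fluorouridine plus test compound for 16 hr at 37 °C.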

[5] = biological target: Thyrotropin-releasing hormone receptor (Homo sapiens) (UniProt P34981); test: qHTS for Small Molecule Agonists and Allosteric Enhancers of Human TRH Receptor: Validation Screen for Agonists (AID 493127;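 active = calcium activation more than 3 SD above the typical response in the agonist read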;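 also: intracellular calcium rise by fluo-8 fluorescence before TRH EC20 addition; 0% is about no effect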); conditions: TRH receptor agonist cell assay; at 2 µM; stronger effect = higher value
Chain of Thyrotropin-releasing hormone receptor (Homo sapiens) (P34981 whole entry, looked up): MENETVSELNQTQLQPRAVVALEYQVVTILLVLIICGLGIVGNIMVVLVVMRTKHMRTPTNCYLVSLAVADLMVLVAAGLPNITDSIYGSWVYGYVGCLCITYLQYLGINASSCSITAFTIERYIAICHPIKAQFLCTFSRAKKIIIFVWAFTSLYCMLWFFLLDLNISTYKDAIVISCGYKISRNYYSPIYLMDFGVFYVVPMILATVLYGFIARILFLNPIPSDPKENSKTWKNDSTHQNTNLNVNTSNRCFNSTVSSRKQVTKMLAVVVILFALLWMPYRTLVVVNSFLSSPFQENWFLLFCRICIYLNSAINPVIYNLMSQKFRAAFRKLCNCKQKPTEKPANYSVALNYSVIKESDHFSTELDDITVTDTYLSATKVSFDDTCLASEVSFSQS
Method in brief: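 Cells 2000/well, 10% FCS, 18 h 33.5C/5% CO2 → fluo-8 Ca dye, RT 30 min–1.5 h → FDSS baseline 10 × 1 s → compound added → 230 cycles (1 s/cycle) agonist mode. TRH controls.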

[6] = Nrf2 qHTS screen for inhibitors: Validation (AID 493153; active = well fitted inhibition curve with a large enough effect in the main read-out, with a control signal flat, not every such curve was filed as active; also: potency is read from the fitted curve at half-maximal effect); conditions: Potency: luciferase luminescence; viability change: measured here: cytotoxicity max response
Method in brief: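 Luminescence from an ARE-firefly luciferase reporter in A549 cells gives Nrf2 inhibition; an earlier CellTiter-Fluor fluorescent read flags cytotoxicity. Cells in 5% FBS OPTI-MEM received compound dilution series for 18-24 h at 37°C.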

[7] = qHTS for Inhibitors of Cell Surface uPA Generation: Validation Assay (AID 493164); also: 0% is about no effect
Method in brief: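 RAW 264.7 cells (4000/well) were plated overnight, then exposed for 18 h at 37 C, 5% CO2 to compounds in a 7-point 1:5 titration (2.45 nM–38.3 uM final). Intracellular ATP was read by ATP-Lite luminescence.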

[8] = biological target: Galactokinase (Homo sapiens) (UniProt P51570); test: qHTS Validation Assay for Inhibitors of Human Galactokinase (GALK) (AID 493189); also: 0% is about no effect
Chain of Galactokinase (Homo sapiens) (P51570 whole entry, looked up): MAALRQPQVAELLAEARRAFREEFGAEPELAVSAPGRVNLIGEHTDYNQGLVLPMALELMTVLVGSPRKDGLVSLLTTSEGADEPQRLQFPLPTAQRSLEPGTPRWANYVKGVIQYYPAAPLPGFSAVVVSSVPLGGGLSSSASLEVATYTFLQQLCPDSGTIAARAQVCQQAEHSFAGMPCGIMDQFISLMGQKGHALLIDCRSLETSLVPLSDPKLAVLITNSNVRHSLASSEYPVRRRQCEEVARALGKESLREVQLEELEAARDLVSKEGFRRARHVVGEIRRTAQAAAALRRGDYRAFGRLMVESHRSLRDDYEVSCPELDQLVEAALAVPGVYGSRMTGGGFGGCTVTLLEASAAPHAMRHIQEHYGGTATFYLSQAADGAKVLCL
Method in brief: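 GALK (5 nM) with 35 uM ATP and 100 uM galactose in HEPES pH 8.0 with MgCl2, NaCl, DTT and BSA. Reaction ran 1 h at room temperature. Residual ATP read by Kinase-Glo Plus luminescence.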

[9] = Validation screen for small molecules that induce DNA re-replication in SW480 colon adenocarcinoma cells (AID 504364); also: 0% is about no effect
Method in brief: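 250 cells/well; compound pinned in; 48 hr, 37 C, 5% CO2; Hoechst added, 40 min; nuclear fluorescence imaged, 405 ex / 500-530 em; re-replication scored as increase in high-intensity nuclei.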

[10] = biological target: Peptidyl-prolyl cis-trans isomerase NIMA-interacting 1 (Homo sapiens) (UniProt Q13526); test: qHTS Validation Assay to Find Inhibitors of Pin1 (AID 504536; active = well fitted inhibition curve with a large enough effect in the polarisation, with a control signal flat, not every such curve was filed as active; the % refers to the polarisation;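 also: 0% = full Pin1 enzyme wells and -100% = no-enzyme wells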)
Chain of Peptidyl-prolyl cis-trans isomerase NIMA-interacting 1 (Homo sapiens) (Q13526 whole entry, looked up): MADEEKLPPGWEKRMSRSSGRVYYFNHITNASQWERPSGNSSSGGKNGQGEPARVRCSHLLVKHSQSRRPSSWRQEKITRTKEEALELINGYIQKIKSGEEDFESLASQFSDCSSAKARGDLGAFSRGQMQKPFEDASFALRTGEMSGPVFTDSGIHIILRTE
Method in brief: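 Fluorescence polarization competition: compounds (titration) displace HiFluor-488-labeled Pin1-1b peptide from Pin1 (0.3 uM final) in pH 7.5 HEPES buffer with DTT, 10 min at room temperature; %Activity normalized to no-enzyme wells, curves fitted.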

[11] = biological target: Phosphoglycerate kinase, glycosomal (Trypanosoma brucei brucei) (UniProt P07378); test: qHTS Validation Assay to Find Inhibitors of Phosphoglycerate Kinase (AID 504547);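 also: control wells lack PGK and mark full inhibition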
Chain of Phosphoglycerate kinase, glycosomal (Trypanosoma brucei brucei) (P07378 whole entry, looked up): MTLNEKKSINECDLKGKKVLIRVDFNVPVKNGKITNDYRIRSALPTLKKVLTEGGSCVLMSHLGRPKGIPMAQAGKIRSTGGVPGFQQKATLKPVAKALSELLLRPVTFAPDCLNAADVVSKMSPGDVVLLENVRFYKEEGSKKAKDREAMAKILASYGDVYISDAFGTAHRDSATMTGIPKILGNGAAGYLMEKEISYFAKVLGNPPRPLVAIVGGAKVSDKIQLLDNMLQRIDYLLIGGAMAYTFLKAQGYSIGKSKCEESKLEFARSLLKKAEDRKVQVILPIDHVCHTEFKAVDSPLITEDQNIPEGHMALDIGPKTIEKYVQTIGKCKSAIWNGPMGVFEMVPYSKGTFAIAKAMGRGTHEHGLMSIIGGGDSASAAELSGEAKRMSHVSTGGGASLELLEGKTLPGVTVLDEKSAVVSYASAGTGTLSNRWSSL
Method in brief: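 Substrate/PGK mix plus compound; reaction started with GAPDH (100nM final) to form 1,3-BPG; 60 min RT; Kinase-Glo Plus 10 min; luminescence. TEA 100mM pH 7.6, MgCl2 5mM, Tween-20 0.01%.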

[12] = biological target: phosphoglycerate mutase (Leishmania major) (UniProt Q4Q090); test: qHTS Validation Assay to Find Inhibitors of Phosphoglycerate Mutase (AID 504548);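 also: end-point luminescence from Kinase-GloPlus after the PGAM reaction; series mostly up to about 58 µM; % is scaled to controls: 0 for no effect and ±100 for the full control effect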
Method in brief: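 L. major PGAM (1.25nM final) was added to substrate buffer and pinned compound, incubated 45 minutes at room temperature, then Kinase-GloPlus added; luminescence read after 10 minutes. Buffer: 100 mM TEA pH 7.6, 5 mM MgCl2, 0.01% Tween-20.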

[13] = biological target: Ubiquitin carboxyl-terminal hydrolase 1 (Homo sapiens) (UniProt O94782); test: Inhibitors of USP1/UAF1: Pilot qHTS (AID 504865); also: nearly all actives have a fitted effect of over 35% in size; also: potency is read from the fitted curve at half-maximal effect
Method in brief: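 USP1/UAF1 complex at 1 nM preincubated 15 min at room temperature with compound, then Ub-Rho substrate added at 150 nM final. Fluorescence (480/540 nm) read kinetically in 50 mM HEPES pH 7.8, 0.5 mM EDTA, 1 mM TCEP, 0.1 mg/ml BSA, 0.01% Tween-20.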

[14] = qHTS for Inhibitors of ATXN expression: Validation of Cytotoxic Assay (AID 588349); also: potency is read from the fitted curve at half-maximal effect
Method in brief: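 Read-out: ATP-based luminescence (CellTiter Glo) reflecting viability of HEK293 cells after 72 hr incubation at 37 degrees C with a concentration series of each compound.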

[15] = qHTS for Inhibitors of ATXN expression: Validation (AID 588378); also: nearly all actives have a fitted effect of over 75% in size; also: potency is read from the fitted curve at half-maximal effect
Method in brief: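 HEK293 cells carrying ATXN2-firefly luciferase reporter, treated with compound 24 h at 37 °C. Viability read first by CellTiter-Fluor (405/525 nm), then reporter expression by Bright-Glo luminescence; controls were a known ATXN2 expression inhibitor and a luciferase inhibitor.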

[16] = biological target: DNA dC->dU-editing enzyme APOBEC-3G (Homo sapiens) (UniProt Q9HC16); test: qHTS for inhibitors of Vif-A3G interactions: Validation (AID 588379); also: 0% is about no effect
Method in brief: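 HeLa cells stably expressing Vif and A3G-eYFP, 700 cells/well, incubated overnight at 37 deg C, then exposed to compound overnight at 37 deg C. Inhibition of Vif-mediated degradation read as increased yellow fluorescence (Ex 488/Em 500-530) by laser-scanning cytometry.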

[17] = biological target: Tyrosyl-DNA phosphodiesterase 1 (Homo sapiens) (UniProt Q9NUW8); test: Confirmation Assay for Inhibitors of Tyrosyl-DNA Phosphodiesterase (TDP1) (AID 489007); conditions: recombinant human TDP1 enzymatic activity, dose-response; also: potency is read from the fitted curve at half-maximal effect; nearly all actives have a fitted effect of over 40% in size
Method in brief: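 Tdp1 1 nM + cpd, 15 min RT; add biotin/phosphotyrosine-FITC oligo 15 nM, 5 min RT; add AS donor/acceptor beads 10 ug/ml, 10 min RT; read AlphaScreen. No-enzyme wells = max signal.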

[18] = biological target: Estrogen receptor (Homo sapiens) (UniProt P03372); test: qHTS assay for small molecule antagonists of estrogen receptor alpha signaling (AID 588513; active = well fitted curve in the direction sought with a large enough effect in the signal ratio, with a control signal flat, not every such curve was filed as active; the % refers to the signal ratio; also: % is scaled to controls: 0 for no effect and ±100 for the full control effect)
Chain of Estrogen receptor (Homo sapiens) (P03372 whole entry, looked up): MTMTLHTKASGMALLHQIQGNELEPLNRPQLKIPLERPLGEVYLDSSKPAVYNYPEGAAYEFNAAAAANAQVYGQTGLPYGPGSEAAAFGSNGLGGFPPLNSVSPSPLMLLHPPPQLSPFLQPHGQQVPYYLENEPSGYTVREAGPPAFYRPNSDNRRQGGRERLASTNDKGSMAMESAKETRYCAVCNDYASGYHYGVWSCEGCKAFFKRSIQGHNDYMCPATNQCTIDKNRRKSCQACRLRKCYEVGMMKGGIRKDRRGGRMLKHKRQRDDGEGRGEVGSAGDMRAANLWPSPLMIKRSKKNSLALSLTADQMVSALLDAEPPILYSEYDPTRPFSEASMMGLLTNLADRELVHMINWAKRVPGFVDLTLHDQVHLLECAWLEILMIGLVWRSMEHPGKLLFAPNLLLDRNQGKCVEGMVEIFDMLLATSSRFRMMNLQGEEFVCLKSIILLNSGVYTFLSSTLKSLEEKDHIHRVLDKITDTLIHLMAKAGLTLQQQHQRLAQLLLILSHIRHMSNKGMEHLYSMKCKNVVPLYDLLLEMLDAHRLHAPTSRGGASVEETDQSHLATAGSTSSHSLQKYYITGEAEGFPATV
Method in brief: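 ER-alpha-UAS-bla GripTite HEK 293 cells in 2% charcoal/dextran-treated FBS medium; compounds titrated (1:2, duplicate), then stimulated with 0.5 nM 17-beta-estradiol for 18 h at 37C. CCF4 beta-lactamase fluorescence; Hill-fit IC50 and efficacy.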

[19] = biological target: Estrogen receptor (Homo sapiens) (UniProt P03372); test: qHTS assay for small molecule agonists of estrogen receptor alpha signaling (AID 588514; calls by dose curve;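 also: 0% = vehicle only and 100% = reference agonist; nearly all actives have a fitted effect of over 70% in size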)
Method in brief: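 Cells were plated at 5000/well, incubated 4 hrs at 37 C, dosed with compound titration series, incubated 18 hrs at 37 C, loaded with CCF4 dye for 2 hrs at RT, then fluorescence was read.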

CCCCCCCCCCCCCCCC(=O)NCCO
inactive: Potency [1] | Potency [2] | Potency [3] | outcome [4] | activation [5] 1.06% | Potency [6] | outcome [7] | outcome [8] | outcome [9] | outcome [10] | outcome [11] | outcome [12] | Potency [13] | Potency [14] | Potency [15] | outcome [16]
-3.02%: viability change [6]

Nc1ncnc2c1ncn2[C@@H]1O[C@H](CO)[C@@H](O)[C@H]1O
4.32%: viability change [6]
inactive: Potency [1] | Potency [2] | Potency [3] | outcome [4] | Potency [6] | outcome [7] | outcome [10] | outcome [11] | outcome [12] | Potency [13] | Potency [14] | Potency [15] | outcome [16]

CN1CCN(C2Cc3ccccc3Sc3ccc(Cl)cc32)CC1 (stereo not drawn)
-10.9%: viability change [6]
inactive: Potency [2] | Potency [3] | activation [5] 0.75% | Potency [6] | outcome [7] | outcome [8] | outcome [9] | outcome [10] | outcome [11] | outcome [12]
active: Potency [1] 0.199 µM | Potency [14] 17.8 µM | Potency [15] 12.6 µM

CC(C)C(=O)c1c(C(C)C)nn2ccccc12
inactive: Potency [1] | Potency [3] | outcome [4] | activation [5] -4.94% | outcome [7] | outcome [8] | outcome [9] | outcome [10] | outcome [11] | outcome [12] | Potency [13] | Potency [14] | Potency [15] | outcome [16]

O=Cc1ccccc1C=O
inactive: Potency [2]
active: Potency [17] 14.1 µM | Potency [13] 50.1 µM

C[C@]12C[C@H](O)[C@H]3[C@@H](CCC4=CC(=O)CC[C@@]43C)[C@@H]1CC[C@@H]2C(=O)CO
-3.09%: viability change [6]
active: Potency [6] 6.51 µM
inactive: Potency [1] | Potency [2] | Potency [3] | outcome [4] | outcome [7] | outcome [10] | outcome [11] | outcome [12] | Potency [13] | Potency [14] | Potency [15] | outcome [18] | outcome [19]

CNCCCC1c2ccccc2C=Cc2ccccc21
4.24%: viability change [6]
active: Potency [1] 11.2 µM
inactive: Potency [2] | Potency [3] | outcome [4] | activation [5] 7.31% | Potency [6] | outcome [7] | outcome [8] | outcome [9] | outcome [10] | outcome [11] | outcome [12] | Potency [13] | Potency [14]

CC(CN1c2ccccc2Sc2ccccc21)N(C)C (stereo not drawn)
inactive: Potency [3] | outcome [4] | activation [5] 3.12% | Potency [6] | outcome [7] | outcome [8] | outcome [9] | outcome [10] | outcome [11] | outcome [12] | Potency [13]
active: Potency [1] 10 µM | Potency [15] 17.8 µM
5.51%: viability change [6]

N=c1c[n+](N2CCOCC2)[n-]o1
0.362%: viability change [6]
inactive: Potency [1] | Potency [3] | activation [5] 0.5% | Potency [6] | outcome [7] | outcome [8] | outcome [9] | outcome [10] | outcome [11] | outcome [12] | Potency [13] | Potency [14] | Potency [15]

COCCOC(=O)C1=C(C)NC(C)=C(C(=O)OC/C=C/c2ccccc2)C1c1cccc([N+](=O)[O-])c1 (stereo not drawn)
inactive: Potency [1] | Potency [2] | Potency [3] | outcome [7] | outcome [10] | outcome [11] | outcome [12]

COc1ccc(Cl)cc1C(=O)NCCc1ccc(S(=O)(=O)NC(=O)NC2CCCCC2)cc1
inactive: Potency [1] | Potency [3] | outcome [4] | activation [5] 1% | outcome [7] | outcome [8] | outcome [9] | outcome [10] | outcome [11] | outcome [12] | Potency [13] | Potency [14] | Potency [15] | outcome [16]

CC1=C(/C=C/C(C)=C/C=C/C(C)=C/C(=O)O)C(C)(C)CCC1
inactive: Potency [1] | Potency [3] | outcome [4] | activation [5] 0.375% | Potency [6] | outcome [7] | outcome [8] | outcome [9] | outcome [10] | outcome [11] | outcome [12] | Potency [14] | Potency [15] | outcome [16]
active: Potency [13] 79.4 µM
-3.39%: viability change [6]

Cn1c(=O)c2c(ncn2CC2OCCO2)n(C)c1=O
inactive: Potency [2]

CC(C)(C)NCC(O)COc1ccc(NC(=O)NC2CCCCC2)cc1 (stereo not drawn)
inactive: Potency [2] | Potency [13]

Cc1ccc2nc(N)[nH]c(=O)c2c1Sc1ccncc1
inactive: Potency [2] | Potency [13]

CCN(CC)CCNC(=O)c1c(C)[nH]c(/C=C2\C(=O)Nc3ccc(F)cc32)c1C
inactive: Potency [2]
